From PubChem BioAssay (Tox21)
Results filed as inconclusive are left out. Activity calls are given as the source filed them. The call rests on the fitted dose curve; in most records, active means well fitted curve in the direction sought with a large enough effect in the repeat runs; inconclusive means weak or mixed curves; inactive means no such curve, though single readings can be large; an effect the other way counts as inactive or inconclusive.

Columns and labels:
[1] = A CellTox Green Cytotoxicity Assay to monitor cytotoxicity in HEK293 cells - 40 hour (AID 1224871); further: nearly all actives have a fitted effect of over 45% in size
Summary of the method: (§1)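 Read-out: fluorescence of a cell-impermeant cyanine dye staining DNA of dead cells, proportional to cytotoxicity. HEK293, 600 cells/well with reagent, compound (23 nL DMSO) added after 5 h; reads at 0, 8, 16, 24, 32, 40 h.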

[2] = qHTS RealTime-Glo MT Cell Viability Assay in HEK293 cells - 16 hour (AID 1224872); further: top concentration of the series differs between compounds; nearly all actives have a fitted effect of over 50% in size
Summary of the method: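 Cells + reagent dispensed (600 cells/well, HEK293) → 5 h at 37 C/5% CO2 → 23 nL compound in DMSO pinned → 40 h at 37 C → luminescence read at 0, 8, 16, 24, 32, 40 h.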

[3] = qHTS RealTime-Glo MT Cell Viability Assay in HepG2 cells - 8 hour (AID 1224873); further: nearly all actives have a fitted effect of over 55% in size
Summary of the method: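 HepG2 cells (600/well) mixed with RealTime-Glo MT reagent, settled 5 h at 37 C/5% CO2 before compound addition. Nonlytic NanoLuc luminescence from viable-cell prosubstrate reduction read repeatedly during 40 h treatment at 37 C.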

[4] = qHTS RealTime-Glo MT Cell Viability Assay in HEK293 cells - 40 hour (AID 1224874); conditions: RealTime-Glo luminescence; max response: stronger effect = lower value; further: nearly all actives have a fitted effect of over 50% in size
Summary of the method: (§2)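 Luminescence readout at each listed time point; HEK293, 600 cells/well, RealTime-Glo MT reagent added with cells; compounds pinned (23 nL in DMSO) after 5 h at 37 C; continuous culture at 37 C.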

[5] = A CellTox Green Cytotoxicity Assay to monitor cytotoxicity in HEK293 cells - 24 hour (AID 1224875); further: series mostly up to about 77 µM; nearly all actives have a fitted effect of over 45% in size
Summary of the method: as §1

[6] = A CellTox Green Cytotoxicity Assay to monitor cytotoxicity in HepG2 cells - 16 hour (AID 1224876); further: nearly all actives have a fitted effect of over 45% in size
Summary of the method: (§3)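 HepG2, 600 cells/well premixed w/ CellTox Green; 5 h settle, 37 C/5% CO2; pintool cpd add (DMSO); 37 C, 40 h; fluorescence read at 0, 8, 16, 24, 32, 40 h.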

[7] = qHTS RealTime-Glo MT Cell Viability Assay in HepG2 cells - 32 hour (AID 1224877); further: nearly all actives have a fitted effect of over 55% in size
Summary of the method: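 Real-time, nonlytic viability: 600 HepG2 cells/well mixed with NanoLuc enzyme plus prosubstrate; 5 h settle, compound (DMSO) added by pintool; luminescence monitored over 40 h at 37 C.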

[8] = A CellTox Green Cytotoxicity Assay to monitor cytotoxicity in HepG2 cells - 24 hour (AID 1224878); further: nearly all actives have a fitted effect of over 45% in size
Summary of the method: as §3

[9] = A CellTox Green Cytotoxicity Assay to monitor cytotoxicity in HepG2 cells - 40 hour (AID 1224879); further: nearly all actives have a fitted effect of over 40% in size
Summary of the method: as §3

[10] = qHTS RealTime-Glo MT Cell Viability Assay in HEK293 cells - 0 hour (AID 1224880)
Summary of the method: as §2
On the % scale 0 is the no-effect control and ±100 the full control effect.

CN1[C@@H]2CC[C@H]1CC(OC(=O)C(O)c1ccccc1)C2 (stereo not given in full)
inactive: Potency [1] | Potency [2] | outcome [3] | max response [4] 3.93% | outcome [5] | outcome [6] | Potency [7] | outcome [8] | Potency [9] | Potency [10]

O=S(=O)(O)c1cc(O)c(O)c(S(=O)(=O)O)c1
inactive: Potency [1] | Potency [2] | outcome [3] | max response [4] 0.173% | outcome [5] | outcome [6] | Potency [7] | outcome [8] | Potency [9] | Potency [10]

Cc1ncc(COP(=O)(O)O)c(C=O)c1O
inactive: Potency [1] | Potency [2] | outcome [3] | max response [4] -0.601% | outcome [5] | outcome [6] | Potency [7] | outcome [8] | Potency [9] | Potency [10]

CC(C)(C)OC(=O)c1cccc(N)c1
inactive: Potency [1] | Potency [2] | outcome [3] | max response [4] -10% | outcome [5] | outcome [6] | Potency [7] | outcome [8] | Potency [9] | Potency [10]

OCCc1ccccn1
inactive: Potency [1] | Potency [2] | outcome [3] | max response [4] 3.13% | outcome [5] | outcome [6] | Potency [7] | outcome [8] | Potency [9] | Potency [10]

COc1cc(-c2ccc(=O)[nH]n2)ccc1OC(F)F
inactive: Potency [1] | Potency [2] | outcome [3] | max response [4] -5.19% | outcome [5] | outcome [6] | Potency [7] | outcome [8] | Potency [9] | Potency [10]

CC(C)=CCC/C(C)=C/C#N
inactive: Potency [1] | Potency [2] | outcome [3] | max response [4] 2.39% | outcome [5] | outcome [6] | Potency [7] | outcome [8] | Potency [9] | Potency [10]

O=CN(CCO)CCO
inactive: Potency [1] | Potency [2] | outcome [3] | max response [4] -0.597% | outcome [5] | outcome [6] | Potency [7] | outcome [8] | Potency [9] | Potency [10]

CC(C)(C)c1ccc(-c2ccc(C(C)(C)C)cc2)cc1
inactive: Potency [1] | Potency [2] | outcome [3] | max response [4] -2.15% | outcome [5] | outcome [6] | Potency [7] | outcome [8] | Potency [9] | Potency [10]

CCC1C(=O)OCC1Cc1cncn1C (stereo not given)
inactive: Potency [1] | Potency [2] | outcome [3] | max response [4] 0.511% | outcome [5] | outcome [6] | Potency [7] | outcome [8] | Potency [9] | Potency [10]

C[N+](C)(C)CCCCCCCCCC[N+](C)(C)C
inactive: Potency [1] | Potency [2] | outcome [3] | max response [4] 9.07% | outcome [5] | outcome [6] | Potency [7] | outcome [8] | Potency [9] | Potency [10]

CC(COc1ccccc1)NN (stereo not given)
inactive: Potency [1] | Potency [2] | outcome [3] | max response [4] 2.34% | outcome [5] | outcome [6] | Potency [7] | outcome [8] | Potency [9] | Potency [10]

CC(C)C1CCC(O)CC1 (stereo not given)
inactive: Potency [1] | Potency [2] | outcome [3] | max response [4] 7.59% | outcome [5] | outcome [6] | Potency [7] | outcome [8] | Potency [9] | Potency [10]

CC12CCC(C(=O)C1=O)C2(C)C (stereo not given)
inactive: Potency [1] | Potency [2] | outcome [3] | max response [4] -1.01% | outcome [5] | outcome [6] | Potency [7] | outcome [8] | Potency [9] | Potency [10]

CN(C)CCCCCCN(C)C
inactive: Potency [1] | Potency [2] | outcome [3] | max response [4] -6% | outcome [5] | outcome [6] | Potency [7] | outcome [8] | Potency [9] | Potency [10]

CC(C)(CCC(=O)O)C(=O)O
inactive: Potency [1] | Potency [2] | outcome [3] | max response [4] 0.835% | outcome [5] | outcome [6] | Potency [7] | outcome [8] | Potency [9] | Potency [10]

CCCCCCCCCCCCCCC(=O)O
inactive: Potency [1] | Potency [2] | outcome [3] | max response [4] 23.9% | outcome [5] | outcome [6] | Potency [7] | outcome [8] | Potency [9] | Potency [10]

CCOC(=O)COC(=O)c1ccccc1C(=O)OCC
inactive: Potency [1] | Potency [2] | outcome [3] | max response [4] 11% | outcome [5] | outcome [6] | Potency [7] | outcome [8] | Potency [9] | Potency [10]

COc1ccccc1OCC1CNC(=O)O1 (stereo not given)
inactive: Potency [1] | Potency [2] | outcome [3] | max response [4] 8.57% | outcome [5] | outcome [6] | Potency [7] | outcome [8] | Potency [9] | Potency [10]

CCCO[Si](OCCC)(OCCC)OCCC
inactive: Potency [1] | Potency [2] | outcome [3] | max response [4] 2.55% | outcome [5] | outcome [6] | Potency [7] | outcome [8] | Potency [9] | Potency [10]

O=C(O)CNC(=O)c1ccccc1
inactive: Potency [1] | Potency [2] | outcome [3] | max response [4] -1.85% | outcome [5] | outcome [6] | Potency [7] | outcome [8] | Potency [9] | Potency [10]

O=C(O)CNC(=O)c1ccc(CO)o1
inactive: Potency [1] | Potency [2] | outcome [3] | max response [4] 3.96% | outcome [5] | outcome [6] | Potency [7] | outcome [8] | Potency [9] | Potency [10]
